Assay results from PubChem BioAssay (NCI).
This is part of a sample that, as a whole, favours compounds with a hit. Of some 83,000 tested, about 20% had one in any assay.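 Single-dose data. Exposure time 48 hours. Values below 10 considered active.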 Values without a mark were called inactive. Active and inactive are the calls of the source.

These molecules were tested on KM12 colon (assay: NCI-60 one-dose screen, 48 h (100 = growth as untreated, 0 = no growth, -100 = all killed)). Details: 10 µM unless noted.
Experimental: Growth inhibition of the KM12 human tumor cell line is measured as a screen for anti-cancer activity. Cells are grown in 96 well plates and exposed to the test compound for 48 hours. Compounds are tested at a single concentration, which is 10^-5 M for most compounds. The reported endpoint is percent growth (GI% or GIPRCNT), where numbers from 0 - 100% represent growth inhibition, and numbers from -100% - 0 represent cell death. For example, a value of 40 represents 60% growth inhibition. A value of 0 means no net growth occurred over the course of the experiment. A value of -40 indicates 40% of cells at the beginning of the experiment died by the end of the experiment. A value of -100 means all cells are dead at the end of the experiment.
NCI-60 Human Tumor Cell Lines Screen was performed using the standard one-dose NCI protocol, which is described in more detail at https://dtp.cancer.gov/discovery_development/nci-60/default.htm.
Compounds with GIPRCNT values below 10 were considered active. Activity score was based on GIPRCNT using the following formula: […]
Score is 0 for GIPRCNT values of 100 or above, 50 for GIPRCNT values of 0, and 100 for GIPRCNT values of -100.
Molecule `COc1ccc(CCN2C(=O)/C(=C/c3ccc(C4Oc5ccccc5C5CC(c6cccc(OC)c6)=NN54)cc3)SC2=S)cc1` (stereo not given) has a growth of 105%.
Work on `O=C(c1nc2ccccc2[nH]1)C1C(c2ccc([N+](=O)[O-])cc2)C2CC3CCCCC3N2[C@@]12C(=O)Nc1cc(Cl)ccc12` (stereo not given in full) yielded a growth of 29.1%.
For `O=C(Nc1ccc(Br)cc1F)c1cc(Cl)ccc1O`, the growth was -30.9% (active).
`O=S(=O)(c1ccc(NC(=S)NC23CC4CC(CC(C4)C2)C3)cc1)N1CCCCC1` gave a growth of 24.7%.
`S=C1NC2(c3ccccc3)CCC(=S)N2c2ccccc21` (stereo not given) showed a growth of 108%.
In the case of `CCCCCCc1cc2cc(-c3nc4ccccc4[nH]3)c(=Nc3ccccc3C)oc2cc1O`, the growth was 36.4%.
`C#CCn1cc(C=C2C(=O)NC(=O)NC2=O)c2cc(Cl)ccc21` was tested, and the growth was 85.6%.
`Cc1ccc(NCCNCC(O)CO)c2c(=O)c3ccccc3sc12` (stereo not given) gave a growth of 15.4%.
Molecule `CCN1C(=O)N(CC)C2C1NN=c1s/c(=C3\C(=O)N(C(C)C)c4ccccc43)c(=O)n12` (stereo not given) has a growth of 15.3%.
`Nc1nc2c(ncn2[C@@H]2O[C@H](CS)[C@@H](O)[C@H]2O)c(=O)[nH]1` gave a growth of 101%.
Work on `O=C(COc1cc(O)c2c(=O)cc(-c3ccccc3)oc2c1)Nc1ccccc1` yielded a growth of 86.5%.
In the case of `COc1ccc(/C=C2\SC(=Nc3ccccc3)NC2=O)cc1`, the growth was -89.6% (active).
For `Nc1ccn(C2O[C@H](CO)[C@@H](O)[C@H]2O)c(=O)n1` (stereo not given in full), the growth was 72.1%.
`COc1ccc(C(=O)Nc2ccc3nc(N4CCCCC4)cc(C)c3c2)cc1OC` showed a growth of 23.7%.
`COc1cc(/C=C/C(=O)c2ccc(Cl)cc2)cc(CN2CCCCC2)c1O` gave a growth of 72.6%.
With `N[C@@H](CC/[N+]([O-])=N/O)C(=O)O` the growth was 104%.
`COc1cc(C#N)cc2[nH]c(=O)oc12` gave a growth of 101%.
For `COc1cccc(/C(C#N)=C/c2nc3c(N4CCOCC4)nc(Cl)nc3n2C)c1`, the growth was 16.2%.
`CCCCN1CCN(c2ccc3nc(-c4ccc5nc(-c6ccc(OC)c(OC)c6)[nH]c5c4)[nH]c3c2)CC1` was tested, and the growth was -53.5% (active).
`COc1ccc(C2=Nn3c(NN)nnc3SC2)cc1` was tested, and the growth was 101%.
With `COc1ccc(-c2nnc(COc3ccc(C(=O)/C=C/c4ccco4)cc3)o2)cc1` the growth was 18.2%.
`CC(=O)O[C@@H]1/C=C/C(=O)N[C@@H](C)CCC/C=C/[C@@H]2CCC[C@H]21` gave a growth of 108%.
`O=S(=O)(Nc1ncccn1)c1ccc(NC2Nc3nc4ccccc4nc3S2)cc1` (stereo not given) showed a growth of 106%.
Work on `Clc1ccc(-c2nnc(COc3ccc(C4=NNC(c5ccco5)C4)cc3)o2)cc1` (stereo not given) yielded a growth of 70.9%.
With `COc1ccc(N(C)c2nc(N)nc3sc4c(c23)CCCC4)cc1` the growth was 7.2% (active).
Work on `CCOc1ccc(-c2nonc2NC(=O)c2cccc(C)c2)cc1OCC` yielded a growth of 62.6%.
In the case of `CC(=S)NC(=O)C(=O)/C=C1/NC(=O)C(=O)S1`, the growth was 107%.
In the case of `COc1ccccc1N1C(=N)S/C(=C\c2ccc(OCc3ccccc3F)cc2)C1=O`, the growth was 71.2%.
With `O=S(=O)(c1ccccc1)n1cc2c(c1-c1ccccc1)CCc1sc(Nc3ccccc3)nc1-2` the growth was 82.7%.
Molecule `O=C(CSc1nc2ccccc2c(=O)n1-c1ccccc1)Nc1ccc(C(=O)/C=C/c2ccc(Cl)cc2)cc1` has a growth of 100%.
Molecule `COC(=O)/C(CCC=C(C)C)=C1\[C@@H](OC(C)=O)C[C@@]2(C)[C@H]1C[C@@H](O)[C@H]1[C@@]3(C)CC[C@H](NCc4ccccc4)[C@@H](C)[C@@H]3CC[C@@]12C` has a growth of 72.9%.
For `COc1ccc(CN2CCCC(C(=O)c3ccc(C(F)(F)F)cc3)C2)c(O)c1` (stereo not given), the growth was 18.5%.
`COC(=O)C1=C(C)NC(C)=C(C(=O)OC)C(N2C(=O)CCC2=O)C1` (stereo not given) showed a growth of 94.7%.
`NCCNc1nc2ccccc2c2c(=O)c3cc(F)cc(Cl)c3sc12` was tested, and the growth was -82.6% (active).
Molecule `CN(C)c1ccc(/C=C/c2ccnc3c(O)cccc23)cc1` has a growth of 16.2%.
For `COc1cc(C2C3=C(COC3=O)N(CCO)c3cc4c(cc32)OCCO4)cc(OC)c1O` (stereo not given), the growth was -15.3% (active).
For `COc1ccc(-c2nc(-c3ccccn3)c(-c3ccccn3)n2CC(C)C)cc1OC1CCCC1`, the growth was 8.2% (active).
`CC(=O)n1cc(-c2c[nH]c3ccccc23)c(-c2ccc(Cl)cc2)n1` was tested, and the growth was 84.8%.
Molecule `O=C1/C(=C/c2ccc(O)cc2)COc2ccc(O)cc21` has a growth of 64.7%.
With `Cn1cc(-c2ccc3ncc(-c4ccc(CC(=O)Nc5cc(C(C)(C)C)no5)cc4)nc3c2)cn1` the growth was 6.86% (active).
